# Bioassay records: PubChem, National Center for Advancing Translational Sciences (NCATS)
# Tb PFK inh: inhibitors of T. brucei phosphofructokinase. O15648. hit rate 0.17% among 330,000. Potency, µM (titrated, usually from 57.5 µM), most hits filed as inhibitors. T. brucei PFK, ADP-Glo luminescence; further: nearly all actives have a fitted effect of over 60% in size
# Target sequence (O15648 whole entry, looked up): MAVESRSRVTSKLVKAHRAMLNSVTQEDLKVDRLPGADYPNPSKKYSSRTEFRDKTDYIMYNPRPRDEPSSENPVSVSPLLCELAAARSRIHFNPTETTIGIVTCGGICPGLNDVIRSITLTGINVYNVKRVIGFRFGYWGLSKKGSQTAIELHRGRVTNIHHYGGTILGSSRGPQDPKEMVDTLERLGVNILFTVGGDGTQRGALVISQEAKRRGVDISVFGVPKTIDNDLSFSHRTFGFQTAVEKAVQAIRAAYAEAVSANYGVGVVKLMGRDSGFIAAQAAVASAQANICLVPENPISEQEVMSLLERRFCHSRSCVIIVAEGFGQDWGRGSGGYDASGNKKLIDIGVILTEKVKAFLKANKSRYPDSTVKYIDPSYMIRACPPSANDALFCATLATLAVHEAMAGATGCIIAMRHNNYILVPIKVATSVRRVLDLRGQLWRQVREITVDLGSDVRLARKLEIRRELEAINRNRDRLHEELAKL
#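 Luminescent ADP detection (ADP-Glo, two-step: ATP depletion then ADP-to-ATP conversion for luciferase) reported PFK activity after 45 min room-temperature reaction of 1.25 nM enzyme with 0.5 mM F6P and 0.1 mM ATP at pH 8.0.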
# Pin1 inhibitor: inhibitors of human Pin1; Q13526; Pin1 FP peptide displacement, HiFluor488, 10 min; Potency, µM (titrated, usually from 115 µM), actives largely listed as inhibitors; hit rate 0.009% among 390,000; AID 504891; active means well fitted inhibition curve with a large enough effect in the polarisation, with a control signal flat, not every such curve was filed as active; inconclusive means small, poorly fitted or top-dose-only effect, or effect the other way, or a change in a side signal; inactive means no such curve, though single readings can be large or run the other way; the % refers to the polarisation
# Target sequence (Q13526 whole entry, looked up): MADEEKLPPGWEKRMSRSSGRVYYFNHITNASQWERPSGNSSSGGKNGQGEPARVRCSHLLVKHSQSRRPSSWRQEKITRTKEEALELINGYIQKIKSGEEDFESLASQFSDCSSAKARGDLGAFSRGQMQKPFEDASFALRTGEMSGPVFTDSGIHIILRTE
# TDP1 block: TDP1 (human) enzyme inhibition; hit rate 0.28% among 350,000; Potency, µM (top dose mostly 130 µM), hits mostly inhibitors; AID 485290; recombinant TDP1, AlphaScreen DNA substrate cleavage; Q9NUW8; further: nearly all actives have a fitted effect of over 40% in size
#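 Here, a 5' biotin and 3' phosphotyrosine-FITC DNA oligonucleotide reports Tdp1 activity: intact substrate bridges AlphaScreen beads, while cleavage leaves a 3' phosphate and drops signal. All incubations at room temperature.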
# S-ASM inh: blocks human secretory acid sphingomyelinase. placental ASM, HMU-PC fluorogenic substrate, 60 min. Potency, µM (highest dose often 57.5 µM), hits mostly inhibitors. hit rate 0.006% among 340,000. AID 504937. P17405
#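 Fluorescence read-out (Ex 386 nm, Em 447 nm) after stopping the reaction at pH 10. Enzyme: ASM from human placenta; substrate HMU-PC0, 9 uM final; 60 min, 37 °C. Compound preincubation 10 min, ambient temperature.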
# VDR inhibitor: blocks the human vitamin D receptor. VDR-SRC2-3 peptide fluorescence polarization, 2 h. P11473. Potency, µM, actives largely listed as inhibitors. AID 504847. hit rate 0.93% among 400,000
#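 Fluorescence polarization assay measuring small-molecule disruption of VDR binding to the coregulator peptide SRC2-3. Compounds were pin-transferred (23 nl) into the reagent mix and incubated 2 h at room temperature before reading.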
# PLK1 PBD inh: inhibitors of human PLK1 polo-box domain binding; AID 720504; Potency, µM, hits mostly inhibitors; hit rate 2.8% among 360,000; P53350; Plk1 PBD binding of FITC phosphopeptide, fluorescence polarization; further: series mostly up to about 57 µM; nearly all actives have a fitted effect of over 65% in size
# A number is an active result; . = inactive; ? = inconclusive; / = not tested or not shown; [ ] = dose if it differs, or a comment. Shown are actives, neighbours in structure and some others; about 3.1% of the full set was active somewhere. Unless noted, the call rests on the fitted dose curve; in most records, active means well fitted curve in the direction sought with a large enough effect; inconclusive means small, poorly fitted or top-dose-only effect, or another doubt; inactive means no such curve, though single readings can be large; an effect the other way counts as inactive or inconclusive.
SMILES,Tb PFK inh,Pin1 inhibitor,TDP1 block,S-ASM inh,VDR inhibitor,PLK1 PBD inh
COc1ccc(C(=O)c2cn(CC(=O)Nc3ccc4c(c3)OCCO4)c3ccc(OC)cc3c2=O)cc1,/,.,/,/,.,/
O=c1ccc2ccccc2[nH]1,/,/,.,/,.,/
Nc1cccc2c(O)cc(S(=O)(=O)O)cc12,/,?,/,.,12.6µM,13.4µM
N#C/C(=C/c1ccc([N+](=O)[O-])cc1)C(N)=O,.,.,.,.,79µM,.
Cc1ccc(-c2csc(NC(=O)Cc3ccc(F)cc3)n2)o1,.,.,.,.,?,24µM
CCCCC1(C)OC(=O)C(=Cc2ccc(SC)cc2)C(=O)O1 (stereo unspecified),.,?,.,.,.,2.4µM
COc1cccc(/C=N/NC(=O)C(=O)N/N=C/c2cccc(OC)c2OC)c1OC,.,.,.,.,.,.
CCOC(=O)C1=C(C)NC(=S)NC1c1ccc(-c2cccc(Cl)c2C)o1 (stereo unspecified),.,.,.,.,79.4µM,?
COc1ccc(NC(=O)N2CCc3nc(-c4ccc(OC)cc4C)c4c(c3C2)CO[C@@H](c2ccccc2)C4)cc1,/,/,.[12.3 µM],/,/,/
CCOc1cc(/C=C(\C#N)C(=O)Nc2cccc(C(=O)O)c2)cc(Br)c1OC(=O)c1ccc(OC)cc1,.,?,.,?,25µM,9.5µM
Cc1ccsc1/C=N/Nc1ncc(Cl)cc1Cl,.,.,.,.,.,.
CN1CCN(C2=C(Cl)C(=O)N(c3ccc(Cl)c(Cl)c3)C2=O)CC1,.,.,.,.,?,26.7µM
NC(=O)c1cccnc1Oc1ccc(Cl)cc1,.,.,.,.,.,.
COc1cccc2c1C(=O)c1c(O)c3c(c(O)c1C2=O)CC(O)(C(C)=O)CC3OC1CC(O)C(O)C(C)O1 (stereo unspecified),/,?,/,.,.,9.5µM
Cc1ccc(-n2nc3cc(C)c(N)cc3n2)cc1,.,.,.,.,?,.
Cc1ccc2nc(C)cc(N/N=C/c3ccccc3O)c2c1,.,.,/,.,?,.
CCOCC(=O)Nc1nnc(C2CCCCC2)s1,.,.,.,.,?,26.7µM
O=c1cc(C(F)(F)F)nc(SCc2cccc3ccccc23)[nH]1,.,?,.,.,.,30µM
CCN(CC)S(=O)(=O)c1ccc(-c2cn3cc(Cl)ccc3n2)cc1,.,.,/,.,.,12µM
CC(C)N1CCN(c2cccc(Nc3nn4c(=O)c5ccccc5nc4s3)c2)CC1,/,.,/,/,/,/
Cc1ccccc1Cn1cnc2c(nnn2Cc2ccc(F)cc2)c1=O,.,.,.,.,89µM,.
O=C(NCCN1C(=O)C2C3C=CC(C3)C2C1=O)Nc1ccccc1 (stereo unspecified),.,.,.,.,.,.
CC(C)(C)OC(=O)Cc1nnc(-c2cc3ccccc3[nH]2)o1,/,.,.,/,/,/
CCc1cc2ccc(C)cc2nc1SCC(=O)N1CCN(C(=O)c2ccco2)CC1,.,.,.,.,79µM,24µM
O=C(O)CN1C(=O)/C(=C\c2cn(-c3ccccc3)nc2-c2ccccc2)SC1=S,.,43µM,.[0.0935 µM],.,?,21µM
SMILES,Tb PFK inh,Pin1 inhibitor,TDP1 block,S-ASM inh,VDR inhibitor,PLK1 PBD inh
O=C(c1cc(COc2ccc(F)cc2Cl)on1)N1CCCCCCC1,.,.,.,.,?,19µM
Cc1ccc(SCc2nc(-c3ccc(C(=O)NCc4ccccc4Cl)cc3)oc2C)cc1,/,.,.,/,.,/
COc1ccc(S(=O)(=O)NCC(c2ccco2)S(=O)(=O)c2cccs2)cc1F (stereo unspecified),/,.,.,/,.,/
COc1ccc(-c2nn(-c3cccc(F)c3)c3c2cnc2cc(OC)c(OC)cc23)cc1,/,.,.,/,.,/
CC(C)c1nnc(SCC(=O)N2CCc3ccccc32)n1N,.,.,.,.,79.4µM,?
CN(C)/C=N/c1nc2nccc(-c3ccccc3)n2n1,.,.,.,.,.,27µM
CNc1ccc(C(=O)Oc2cc(O/N=[N+](\[O-])N(C)C)c([N+](=O)[O-])cc2[N+](=O)[O-])cc1,/,.,.,/,.,/
Cc1ccc(CNC(=O)CCCC(=O)Nc2cc(C)on2)cc1,.,.,.,.,?,15µM
CC(=O)c1sc2nc(-c3ccccc3)cc(C)c2c1N,.,.,.,.,.,.
CNCC(=O)Nc1c(C)n[nH]c1C,.,.,.,.,.,.
Cc1cc2c(s1)c(C#N)c(C(=O)NCc1ccccc1F)n2C,.,/,/,/,/,/
CCc1c(C)sc(NC(=O)c2cc(-c3ccco3)on2)c1C#N,.,.,.,.,?,26.7µM
CC1=NN(C(N)=S)C(=O)C1N=Nc1c(C)cc(C)cc1C (stereo unspecified),.,.,.,.,.,.
CC(Sc1cccc[n+]1[O-])C(=O)NC1CCCCC1C (stereo unspecified),.,.,.,.,.,24µM
CC(C)n1c(O)c(N=NC(=O)c2ccccc2NS(=O)(=O)c2cccs2)c2ccccc21,.,.,.,.,.,16.8µM
CCOc1cc2sc(N3CCC(C(=O)Nc4ccc(C)cc4C)CC3)nc2cc1Br,/,.,.,/,.,/
O=C(O)/C(=C\c1ccc2ccccc2c1)c1cccc2ccccc12,/,?,/,.,.,21.2µM
CCOc1ccc(NS(=O)(=O)c2ccc(NC(=S)NC(=O)C(C)C)cc2)cc1,.,.,.,.,.,27µM
Cc1ccccc1CNC(=O)c1oc2c(c1C)-c1nn(Cc3ccc(Cl)cc3)cc1CC2,/,.,.,/,.,/
N#C/C(=C\c1ccccc1)C(=O)N(c1ccccn1)C1CCCCC1,.,.,.,.,25µM,.
COc1cccc(/C=N\NC(=O)c2sc(N)nc2C)c1OC,.,.,.,.,.,26.7µM
CCOc1ccc2noc3c2c1C(=O)c1ccccc1-3,.,.,.,.,.,.
Cc1ccc(/C=C/c2nc3ccccc3[nH]2)o1,.,?,.,.,.,26.7µM
O=C(CCCN1C(=O)/C(=C/c2cccs2)SC1=S)NNC(=O)c1ccccc1O,.,.,.,.,.,.
CCCc1cc(C(=O)Nc2sc(C)c(CC)c2C#N)no1,.,.,.,.,?,26.7µM
COc1ccc(C)cc1NC(=O)c1cc2c(s1)-c1ccccc1SC2,/,.,.,/,.,/
CCC(=O)Nc1ccc2oc(-c3cccc(C)c3)nc2c1,?,.,.,.,?,3µM
O=C(NC(C(=O)O)c1ccccc1)c1ccccc1 (stereo unspecified),.,.,.,.,.,.
CC(Nc1nc(=S)nc(Nc2ccc(F)cc2)[nH]1)c1ccccc1 (stereo unspecified),.,.,/,.,?,13.4µM
Cc1cc(NC(=O)COc2ccc3oc4ccccc4c3c2)no1,.,.,.,.,.,29.9µM
